# The source made the active and inactive calls. The calls were made as follows: active = hit-call score of the fitted dose curve at least 0.9, where 1 is the maximum; inactive = score below 0.9.
# How the values were obtained:
# [1] = ATG_GLI_CIS: Attagene CIS-FACTORIAL HepG2 Assay for human Zinc Finger Protein GLI1 (AID 2282945); conditions: HepG2, Attagene cis-factorial reporter mRNA, GLI element; actives raise or lower the signal
# Summary of the method: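 HepG2 cells transiently transfected with cis-promoter multiplexed reporter units report endogenous transcription factor activity. After 24 h chemical exposure, reporter mRNA was quantified by RT-PCR, 6-FAM labelling, HpaI digestion and capillary electrophoresis, with bidirectional fitting against DMSO.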
# [2] = biological target: Bile acid receptor (Homo sapiens) (UniProt Q96RI1); assay: ATG_IR1_CIS: Attagene CIS-FACTORIAL HepG2 Assay for human Nuclear Receptor Subfamily 1 Group H Member 4 (NR1H4), IR1 submotif (AID 2282946); conditions: IR1 reporter transcription, actives raise or lower the signal
# Summary of the method: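 Transient MRTU transfection, HepG2; 24 h dosing; RNA → RT-PCR → 6-FAM primer extension → HpaI digest → capillary electrophoresis fluorescence. Gain/loss of signal fitted relative to DMSO.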
# [3] = ATG_GRE_CIS: Attagene CIS-FACTORIAL HepG2 Assay for human Glucocorticoid Response Elements (GRE) (AID 2282947); conditions: HepG2 GRE cis-reporter, Attagene multiplex mRNA; actives raise or lower the signal
# Summary of the method: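 Following 24 h chemical exposure of transiently transfected HepG2 cells, total RNA was reverse-transcribed and reporter cDNA amplified, fluorescently labelled and sized by capillary electrophoresis. Signal gain or loss was fitted relative to DMSO vehicle.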
# [4] = ATG_ISRE_CIS: Attagene CIS-FACTORIAL HepG2 Assay for human Interferon Regulatory Factor 1 (IRF1) binding to an Interferon-Stimulated Response Element (ISRE) (AID 2282948); conditions: HepG2 ISRE cis-reporter (Attagene), mRNA transcription readout; actives raise or lower the signal
# Summary of the method: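 Cell-based cis-reporter assay; HepG2; 24 h exposure; reporter mRNA by RT-PCR plus capillary electrophoresis fluorescence; activity in either direction scored relative to DMSO.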
# [5] = ATG_M_32_CIS: Attagene CIS-FACTORIAL HepG2 Assay for M32 Transcription Factor (Internal Marker) (AID 2282949); conditions: HepG2 Attagene cis-factorial M32 reporter, mRNA; actives raise or lower the signal;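 also: background control marker of the multiplexed CIS panel rather than a real target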
# Summary of the method: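 Fluorescent capillary electrophoresis peaks of HpaI-digested, FAM-labelled RT-PCR reporter products give the signal. Source: transiently transfected human liver HepG2 cells, 24 h after chemical dosing; bidirectional fitting against DMSO.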
# [6] = ATG_M_06_CIS: Attagene CIS-FACTORIAL HepG2 Assay for M06 Transcription Factor (Internal Marker) (AID 2282950); conditions: HepG2 Attagene CIS-FACTORIAL M06 internal marker reporter; actives raise or lower the signal
# Summary of the method: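 Steps: transfect HepG2 with multiplexed cis-element reporter constructs; dose chemical 24 h; extract RNA with DNase treatment; reverse-transcribe, PCR-amplify, 6-FAM label, HpaI digest; separate fragments by capillary electrophoresis. Activity fitted both directions versus DMSO.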
# [7] = biological target: Hypoxia-inducible factor 1-alpha (Homo sapiens) (UniProt Q16665); assay: ATG_HIF1a_CIS: Attagene CIS-FACTORIAL HepG2 Assay for human Hypoxia Inducible Factor 1 (HIF1A) (AID 2282951); conditions: HepG2 Attagene cis-factorial HIF1a reporter transcription; actives raise or lower the signal
# Summary of the method: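 HepG2, transient cis-reporter library, 24 h dosing. RNA → RT (oligo dT) → PCR → 6-FAM primer extension → HpaI → CE. Bidirectional curve fit vs DMSO.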
# [8] = biological target: Hepatocyte nuclear factor 6 (Homo sapiens) (UniProt Q9UBC0); assay: ATG_HNF6_CIS: Attagene CIS-FACTORIAL HepG2 Assay for human Hepatocyte Nuclear Factor 6 (HNF6) (AID 2282952); conditions: HepG2 Attagene cis-factorial HNF6 reporter transcription; actives raise or lower the signal
# Summary of the method: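 Cells are HepG2 carrying transiently transfected cis-promoter reporter units. Treatment lasts 24 h, after which reporter transcripts are reverse-transcribed, amplified, FAM-labelled and sized by capillary electrophoresis. DMSO serves as baseline.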
# [9] = biological target: Heat shock factor protein 1 (Homo sapiens) (UniProt Q00613); assay: ATG_HSE_CIS: Attagene CIS-FACTORIAL HepG2 Assay for human Heat Shock Transcription Factor 1 (HSE) (AID 2282953); conditions: HepG2 HSE cis-reporter, Attagene RNA transcription; actives raise or lower the signal
# Summary of the method: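 Cells were transfected with cis-element-driven reporter constructs, dosed for 24 h, then total RNA was reverse-transcribed and reporter cDNA amplified, FAM-labelled and digested with HpaI. Fragments were resolved by capillary electrophoresis; gain or loss was fitted against DMSO.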
# [10] = ATG_MRE_CIS: Attagene CIS-FACTORIAL HepG2 Assay for human Metal Responsive Element (MRE) (AID 2282954); conditions: HepG2 MRE cis-reporter transcription, Attagene multiplex; actives raise or lower the signal
# Summary of the method: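 Step one: transfect HepG2 with cis-regulated reporter units. Step two: dose 24 h. Step three: isolate RNA, RT-PCR, 6-FAM label, HpaI digest, capillary electrophoresis. Fit bidirectionally to DMSO.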
# [11] = biological target: Paired box protein Pax-6 (Homo sapiens) (UniProt P26367); assay: ATG_Pax6_CIS: Attagene CIS-FACTORIAL HepG2 Assay for human Paired Box 6 (PAX6) (AID 2282956); conditions: HepG2 CIS-FACTORIAL PAX6 reporter transcription, RNA readout; actives raise or lower the signal
# Summary of the method: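 Multiplexed cis-reporter HepG2 system; 24 h treatment; reporter mRNA read by RT-PCR/CE fluorescence; bidirectional fit vs DMSO.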
# [12] = ATG_PXRE_CIS: Attagene CIS-FACTORIAL HepG2 Assay for human Pregnane X Receptor Element (PXRE) (AID 2282957); conditions: HepG2 Attagene CIS-FACTORIAL PXRE reporter, mRNA; actives raise or lower the signal
# Summary of the method: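 Multiplexed cis-reporter assay in transiently transfected human HepG2 cells; 24 h chemical exposure. Reporter transcripts quantified by RT-PCR with fluorescent labeling and capillary electrophoresis.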
# [13] = ATG_PPRE_CIS: Attagene CIS-FACTORIAL HepG2 Assay for human Peroxisome Proliferator-activated Response Element (PPRE) (AID 2282958); conditions: HepG2 PPRE cis-element reporter, Attagene transcription factor profiling; actives raise or lower the signal
# Summary of the method: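 Transcript-level reporter induction in transfected HepG2 cells after 24 h chemical exposure, quantified by fluorescence from RT-PCR products separated by capillary electrophoresis.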
# [14] = ATG_RORE_CIS: Attagene CIS-FACTORIAL HepG2 Assay for human RAR-related Orphan Receptor Element (RORE) (AID 2282959); conditions: HepG2 Attagene cis-factorial RORE reporter, mRNA; actives raise or lower the signal
# Summary of the method: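 Multiplexed reporter assay measuring mRNA induction from a cis promoter element in transiently transfected HepG2 cells after 24 h treatment. Detection via RT-PCR and capillary electrophoresis fluorescence; DMSO serves as baseline.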
# [15] = ATG_Sox_CIS: Attagene CIS-FACTORIAL HepG2 Assay for human SRY-box transcription factor (SOX) (AID 2282960); conditions: HepG2 Attagene cis-factorial SOX reporter, mRNA; actives raise or lower the signal
# Summary of the method: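 Cells were transfected with reporter constructs under cis-regulatory promoters, then exposed to chemicals for 24 h. Reporter transcripts were quantified by fluorescence after RT-PCR and capillary electrophoresis; activity was fitted in both directions against DMSO.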
# [16] = biological target: Transcription factor Sp1 (Homo sapiens) (UniProt P08047); assay: ATG_Sp1_CIS: Attagene CIS-FACTORIAL HepG2 Assay for human Specificity Protein 1 (Sp1) (AID 2282961); conditions: HepG2 Sp1 cis-reporter transcription, actives raise or lower the signal
# Summary of the method: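 Measures mRNA induction of an Sp1-linked reporter in HepG2 cells 24 h post-dosing. Multiplexed reporters read by RT-PCR and capillary electrophoresis; DMSO serves as negative control and baseline.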
# [17] = ATG_SREBP_CIS: Attagene CIS-FACTORIAL HepG2 Assay for human Sterol Regulatory Element Binding (SREBP) (AID 2282962); conditions: HepG2 Attagene cis-factorial SREBP reporter, mRNA; actives raise or lower the signal
# Summary of the method: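 mRNA induction of transfected cis-promoter reporters in HepG2 cells, 24 h post-dose. Detection: RT-PCR with 6-FAM-labelled products, HpaI digest, capillary electrophoresis. DMSO served as negative control and baseline.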
# [18] = biological target: Signal transducer and activator of transcription 3 (Homo sapiens) (UniProt P40763); assay: ATG_STAT3_CIS: Attagene CIS-FACTORIAL HepG2 Assay for human Signal Transducer and Activator of Transcription 3 (STAT3) (AID 2282963); conditions: HepG2, Attagene cis-factorial STAT3 reporter transcription; actives raise or lower the signal
# Summary of the method: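 Transcript-level reporter assay. HepG2 transient MRTU transfection, 24 h exposure, fluorescence detection after RT-PCR and CE; DMSO baseline.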
# [19] = ATG_TA_CIS: Attagene CIS-FACTORIAL HepG2 Assay for human TA Basal Promoter (AID 2282964); conditions: HepG2 Attagene CIS-factorial TA basal promoter reporter; actives raise or lower the signal
# Summary of the method: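 Steps: transfect HepG2 with MRTUs; dose 24 h; isolate RNA, DNase-treat, reverse-transcribe; PCR and FAM-label reporter cDNA; digest with HpaI 2h at 37 C; run capillary electrophoresis. Activity fitted both directions against DMSO.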
# [20] = ATG_PBREM_CIS: Attagene CIS-FACTORIAL HepG2 Assay for human Phenobarbital-responsive Enhancer Module (PBREM) (AID 2282955); conditions: HepG2 PBREM cis-reporter, Attagene multiplexed transcription; actives raise or lower the signal
# Summary of the method: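 HepG2, transient MRTU transfection, 24 h dosing; RNA → oligo(dT) RT → PCR → 6-FAM extension → HpaI → CE. Bidirectional fit vs DMSO.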
# Hepatocyte nuclear factor 6 (Homo sapiens), sequence (Q9UBC0 whole entry, looked up): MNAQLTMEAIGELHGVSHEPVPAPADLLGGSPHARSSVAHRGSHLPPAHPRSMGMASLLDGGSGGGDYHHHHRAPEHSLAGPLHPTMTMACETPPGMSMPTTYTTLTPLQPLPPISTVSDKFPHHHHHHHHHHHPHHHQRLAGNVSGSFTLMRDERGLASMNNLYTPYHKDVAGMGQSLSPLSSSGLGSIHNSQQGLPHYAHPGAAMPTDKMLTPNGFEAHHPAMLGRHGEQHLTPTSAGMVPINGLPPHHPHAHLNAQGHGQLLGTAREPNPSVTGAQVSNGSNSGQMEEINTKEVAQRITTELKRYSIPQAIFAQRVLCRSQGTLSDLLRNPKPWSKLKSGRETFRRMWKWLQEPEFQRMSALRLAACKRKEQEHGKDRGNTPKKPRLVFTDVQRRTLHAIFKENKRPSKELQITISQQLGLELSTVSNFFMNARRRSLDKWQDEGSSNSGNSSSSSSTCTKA
# Signal transducer and activator of transcription 3 (Homo sapiens), sequence (P40763 whole entry, looked up): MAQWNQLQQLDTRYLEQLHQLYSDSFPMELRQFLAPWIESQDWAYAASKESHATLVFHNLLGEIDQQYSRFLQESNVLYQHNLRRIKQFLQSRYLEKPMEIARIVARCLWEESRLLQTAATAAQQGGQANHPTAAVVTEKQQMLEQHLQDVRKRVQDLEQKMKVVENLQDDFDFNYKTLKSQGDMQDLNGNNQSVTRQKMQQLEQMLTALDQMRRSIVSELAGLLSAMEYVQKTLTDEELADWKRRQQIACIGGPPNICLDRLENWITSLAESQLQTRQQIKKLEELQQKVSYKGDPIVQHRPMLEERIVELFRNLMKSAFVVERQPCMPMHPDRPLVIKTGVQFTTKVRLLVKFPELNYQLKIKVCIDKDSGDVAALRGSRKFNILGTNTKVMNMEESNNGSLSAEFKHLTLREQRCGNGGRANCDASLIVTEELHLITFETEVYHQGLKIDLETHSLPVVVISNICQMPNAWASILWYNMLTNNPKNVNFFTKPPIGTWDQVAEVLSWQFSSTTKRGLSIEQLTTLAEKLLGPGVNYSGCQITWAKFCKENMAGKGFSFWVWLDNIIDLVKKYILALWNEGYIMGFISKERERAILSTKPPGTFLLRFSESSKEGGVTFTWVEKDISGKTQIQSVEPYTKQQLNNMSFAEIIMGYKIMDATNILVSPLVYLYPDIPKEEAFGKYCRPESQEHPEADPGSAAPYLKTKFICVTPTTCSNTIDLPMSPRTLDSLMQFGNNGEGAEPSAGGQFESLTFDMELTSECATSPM
# Bile acid receptor (Homo sapiens), sequence (Q96RI1 whole entry, looked up): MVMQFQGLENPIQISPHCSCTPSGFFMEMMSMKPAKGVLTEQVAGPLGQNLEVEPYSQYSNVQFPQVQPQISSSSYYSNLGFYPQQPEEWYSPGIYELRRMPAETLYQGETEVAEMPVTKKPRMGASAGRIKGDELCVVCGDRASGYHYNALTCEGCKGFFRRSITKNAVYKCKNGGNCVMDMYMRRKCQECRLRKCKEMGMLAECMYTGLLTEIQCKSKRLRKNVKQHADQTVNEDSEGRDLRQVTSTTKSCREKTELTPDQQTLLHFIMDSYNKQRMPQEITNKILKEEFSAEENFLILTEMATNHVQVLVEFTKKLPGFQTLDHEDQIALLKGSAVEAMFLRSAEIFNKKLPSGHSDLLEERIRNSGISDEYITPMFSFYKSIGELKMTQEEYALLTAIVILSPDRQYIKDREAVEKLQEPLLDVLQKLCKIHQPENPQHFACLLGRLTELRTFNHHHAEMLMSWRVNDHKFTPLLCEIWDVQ
# Transcription factor Sp1 (Homo sapiens), sequence (P08047 whole entry, looked up): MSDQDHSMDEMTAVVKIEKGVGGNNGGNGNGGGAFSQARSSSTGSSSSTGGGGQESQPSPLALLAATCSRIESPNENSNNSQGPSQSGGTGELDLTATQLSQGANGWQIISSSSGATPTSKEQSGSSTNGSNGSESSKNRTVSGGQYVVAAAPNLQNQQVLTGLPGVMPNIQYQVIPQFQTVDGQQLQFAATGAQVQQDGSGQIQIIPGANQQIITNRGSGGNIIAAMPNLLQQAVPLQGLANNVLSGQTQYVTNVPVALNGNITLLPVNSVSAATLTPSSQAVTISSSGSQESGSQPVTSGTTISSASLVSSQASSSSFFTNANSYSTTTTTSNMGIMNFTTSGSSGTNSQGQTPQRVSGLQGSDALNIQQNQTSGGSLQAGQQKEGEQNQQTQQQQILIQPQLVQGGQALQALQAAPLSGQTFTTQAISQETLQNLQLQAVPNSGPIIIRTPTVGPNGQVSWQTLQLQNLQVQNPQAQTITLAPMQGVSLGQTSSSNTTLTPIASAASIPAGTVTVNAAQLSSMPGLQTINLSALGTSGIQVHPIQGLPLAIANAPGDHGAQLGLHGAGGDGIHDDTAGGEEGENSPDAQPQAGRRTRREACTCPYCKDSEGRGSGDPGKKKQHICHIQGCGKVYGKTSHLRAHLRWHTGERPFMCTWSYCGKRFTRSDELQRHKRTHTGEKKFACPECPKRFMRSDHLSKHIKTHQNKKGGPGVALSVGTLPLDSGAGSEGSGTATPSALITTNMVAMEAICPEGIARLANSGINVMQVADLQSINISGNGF
# Paired box protein Pax-6 (Homo sapiens), sequence (P26367 whole entry, looked up): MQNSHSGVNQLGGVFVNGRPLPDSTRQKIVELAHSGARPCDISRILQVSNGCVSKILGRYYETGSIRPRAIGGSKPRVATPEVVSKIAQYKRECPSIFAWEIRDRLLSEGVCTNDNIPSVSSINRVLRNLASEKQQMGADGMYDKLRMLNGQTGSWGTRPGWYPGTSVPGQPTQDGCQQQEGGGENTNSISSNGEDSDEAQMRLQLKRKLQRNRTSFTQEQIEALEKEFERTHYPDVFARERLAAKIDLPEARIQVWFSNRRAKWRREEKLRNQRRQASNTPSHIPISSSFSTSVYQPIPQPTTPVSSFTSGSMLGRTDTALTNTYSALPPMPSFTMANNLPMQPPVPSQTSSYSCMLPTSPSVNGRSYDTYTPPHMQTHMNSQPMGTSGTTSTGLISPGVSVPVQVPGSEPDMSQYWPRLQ
# Heat shock factor protein 1 (Homo sapiens), sequence (Q00613 whole entry, looked up, the tested form may be a part): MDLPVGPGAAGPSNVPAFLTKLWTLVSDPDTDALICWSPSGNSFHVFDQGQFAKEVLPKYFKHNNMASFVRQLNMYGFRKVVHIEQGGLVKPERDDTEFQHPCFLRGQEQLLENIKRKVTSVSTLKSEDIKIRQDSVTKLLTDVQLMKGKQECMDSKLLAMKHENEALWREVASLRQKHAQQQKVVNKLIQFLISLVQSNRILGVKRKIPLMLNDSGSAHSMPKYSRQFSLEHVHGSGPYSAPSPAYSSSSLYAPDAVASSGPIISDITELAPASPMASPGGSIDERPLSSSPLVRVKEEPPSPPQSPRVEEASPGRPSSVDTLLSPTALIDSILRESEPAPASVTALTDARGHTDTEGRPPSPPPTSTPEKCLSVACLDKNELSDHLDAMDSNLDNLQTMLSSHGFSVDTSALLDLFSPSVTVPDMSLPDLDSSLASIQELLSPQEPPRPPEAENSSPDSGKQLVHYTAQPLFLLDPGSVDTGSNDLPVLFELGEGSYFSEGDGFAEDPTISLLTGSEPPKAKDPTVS
# Hypoxia-inducible factor 1-alpha (Homo sapiens), sequence (Q16665 whole entry, looked up): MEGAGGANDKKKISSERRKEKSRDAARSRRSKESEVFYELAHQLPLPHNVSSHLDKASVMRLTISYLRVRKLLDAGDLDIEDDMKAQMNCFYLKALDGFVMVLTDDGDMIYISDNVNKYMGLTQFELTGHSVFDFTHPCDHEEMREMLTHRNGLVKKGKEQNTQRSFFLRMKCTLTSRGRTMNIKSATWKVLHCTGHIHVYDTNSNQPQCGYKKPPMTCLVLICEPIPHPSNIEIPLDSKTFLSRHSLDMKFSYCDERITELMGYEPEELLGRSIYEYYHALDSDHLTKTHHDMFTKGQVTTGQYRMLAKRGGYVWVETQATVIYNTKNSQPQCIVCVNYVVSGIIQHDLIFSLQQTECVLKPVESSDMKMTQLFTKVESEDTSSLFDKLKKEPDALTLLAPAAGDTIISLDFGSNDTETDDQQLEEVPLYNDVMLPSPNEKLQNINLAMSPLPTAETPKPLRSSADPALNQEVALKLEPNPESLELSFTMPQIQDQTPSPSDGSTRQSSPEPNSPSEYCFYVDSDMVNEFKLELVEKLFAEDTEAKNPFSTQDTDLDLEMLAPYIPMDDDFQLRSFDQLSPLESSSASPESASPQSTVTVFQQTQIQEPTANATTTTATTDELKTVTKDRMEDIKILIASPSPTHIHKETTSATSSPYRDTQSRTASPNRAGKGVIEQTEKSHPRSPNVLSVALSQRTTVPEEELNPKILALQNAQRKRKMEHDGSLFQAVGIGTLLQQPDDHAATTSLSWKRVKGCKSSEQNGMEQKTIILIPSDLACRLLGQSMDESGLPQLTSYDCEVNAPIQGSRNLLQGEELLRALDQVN
compound,measurement,setting,value
O=c1ssc(Cl)c1Cl,AC50,[1],59.1 µM (active)
same,AC50,[2],58.3 µM (active)
same,outcome,[3],inactive
same,AC50,[4],48.6 µM (active)
same,outcome,[5],inactive
same,outcome,[6],inactive
same,outcome,[7],inactive
same,outcome,[8],inactive
same,AC50,[9],61.2 µM (active)
same,AC50,[10],49.6 µM (active)
same,AC50,[11],62.5 µM (active)
same,outcome,[12],inactive
same,outcome,[13],inactive
same,outcome,[14],inactive
same,AC50,[15],50.1 µM (active)
same,AC50,[16],51.6 µM (active)
same,outcome,[17],inactive
same,outcome,[18],inactive
same,outcome,[19],inactive
Cc1ccc2c(c1N)C(=O)c1ccccc1C2=O,outcome,[1],inactive
same,outcome,[2],inactive
same,outcome,[3],inactive
same,outcome,[4],inactive
same,outcome,[5],inactive
same,outcome,[6],inactive
same,outcome,[7],inactive
same,outcome,[9],inactive
same,outcome,[10],inactive
same,outcome,[20],inactive
same,outcome,[11],inactive
same,AC50,[12],4.09 µM (active)
same,outcome,[13],inactive
same,outcome,[14],inactive
same,outcome,[15],inactive
same,outcome,[16],inactive
same,outcome,[17],inactive
same,outcome,[18],inactive
same,outcome,[19],inactive
Cc1ccc(C(=O)Cl)cc1,outcome,[1],inactive
same,outcome,[2],inactive
same,outcome,[3],inactive
same,outcome,[4],inactive
same,outcome,[5],inactive
same,outcome,[6],inactive
same,outcome,[7],inactive
same,outcome,[8],inactive
same,outcome,[9],inactive
same,outcome,[10],inactive
same,outcome,[11],inactive
same,outcome,[12],inactive
same,outcome,[13],inactive
same,outcome,[14],inactive
same,outcome,[15],inactive
same,outcome,[16],inactive
same,outcome,[17],inactive
same,outcome,[18],inactive
same,outcome,[19],inactive
CNC(=O)Oc1ccc(N(C)C)c(C)c1,outcome,[1],inactive
same,outcome,[2],inactive
same,outcome,[3],inactive
same,outcome,[4],inactive
same,outcome,[5],inactive
same,outcome,[6],inactive
same,outcome,[7],inactive
same,outcome,[9],inactive
same,outcome,[10],inactive
same,outcome,[20],inactive
same,outcome,[11],inactive
same,AC50,[12],38.3 µM (active)
same,outcome,[13],inactive
same,outcome,[14],inactive
same,outcome,[15],inactive
same,outcome,[16],inactive
same,outcome,[17],inactive
same,outcome,[18],inactive
same,outcome,[19],inactive
OCC(F)(F)OC(F)(F)C(F)(F)OC(F)(F)CO,outcome,[1],inactive
same,outcome,[2],inactive
same,outcome,[3],inactive
same,outcome,[4],inactive
same,outcome,[5],inactive
same,outcome,[6],inactive
same,outcome,[7],inactive
same,outcome,[8],inactive
same,outcome,[9],inactive
same,outcome,[10],inactive
same,outcome,[11],inactive
same,AC50,[12],74.8 µM (active)
same,outcome,[13],inactive
same,outcome,[14],inactive
same,outcome,[15],inactive
same,outcome,[16],inactive
same,outcome,[17],inactive
same,outcome,[18],inactive
same,outcome,[19],inactive
CCOP(=S)(OCC)SCSCC,outcome,[1],inactive
same,outcome,[2],inactive
same,outcome,[3],inactive
same,outcome,[4],inactive
same,outcome,[5],inactive
same,outcome,[6],inactive
same,outcome,[7],inactive
same,outcome,[8],inactive
same,outcome,[9],inactive
same,AC50,[10],151 µM (active)
same,outcome,[11],inactive
same,AC50,[12],11.7 µM (active)
same,AC50,[13],176 µM (active)
same,outcome,[15],inactive
same,outcome,[16],inactive
same,outcome,[17],inactive
same,outcome,[18],inactive
same,outcome,[19],inactive
O=C(O)C(F)(F)OC(F)(F)C(F)(F)OC(F)(F)C(=O)O,outcome,[1],inactive
same,outcome,[2],inactive
same,outcome,[3],inactive
same,outcome,[4],inactive
same,outcome,[5],inactive
same,outcome,[6],inactive
same,outcome,[7],inactive
same,outcome,[8],inactive
same,outcome,[9],inactive
same,outcome,[10],inactive
same,outcome,[11],inactive
same,outcome,[12],inactive
same,outcome,[13],inactive
same,outcome,[14],inactive
same,outcome,[15],inactive
same,outcome,[16],inactive
same,outcome,[17],inactive
same,outcome,[18],inactive
same,outcome,[19],inactive
